Test results: PubChem BioAssay (EPA / NIEHS)
Results filed as inconclusive are left out. Activity calls are given as the source filed them. How the source made its calls, unless noted: active means hit-call score of the fitted dose curve at least 0.9, where 1 is the maximum; inactive means score below 0.9.

Key:
[1] = biological target: Myc proto-oncogene protein (Homo sapiens) (UniProt P01106); assay: ATG_Myc_CIS: Attagene CIS-FACTORIAL HepG2 Assay for human Myelocytomatosis (Myc) Proto-Oncogene Transcription Factor (AID 2282990); conditions: HepG2, Attagene cis-reporter transcription factor activity; actives raise or lower the signal
Outline: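 Fluorescence intensity of reporter-specific cDNA fragments, separated by capillary electrophoresis, gives the signal. Transfected HepG2 cells carrying cis-promoter reporter constructs are incubated with compound for 24 h; DMSO serves as baseline.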

[2] = ATG_NRF2_ARE_CIS: Attagene CIS-FACTORIAL HepG2 Assay for human Nuclear Factor Erythroid 2 Related Factor 2 (NFR2) response to Antioxidant Response Elements (ARE) (AID 2282992); conditions: HepG2 Attagene ARE/NRF2 reporter, transcription factor activity; actives raise or lower the signal
Outline: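 Using transiently transfected HepG2 cells exposed for 24 h, reporter mRNA levels were determined by RT-PCR with fluorescent primer extension and capillary electrophoresis, analysed for gain or loss of signal against DMSO.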

[3] = ATG_Oct_MLP_CIS: Attagene CIS-FACTORIAL HepG2 Assay for human Octamer-Binding Transcription Factor (Oct) (AID 2282993); conditions: HepG2 Attagene cis-factorial Oct reporter, mRNA; actives raise or lower the signal
Outline: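 Using HepG2 cells bearing transfected cis-reporter constructs, mRNA induction was read after 24 h by fluorescent RT-PCR and capillary electrophoresis, with DMSO defining baseline for gain- or loss-of-signal fits.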

[4] = biological target: Cellular tumor antigen p53 (Homo sapiens) (UniProt P04637); assay: ATG_p53_CIS: Attagene CIS-FACTORIAL HepG2 Assay for human p53 Transcription Factor (AID 2282994); conditions: HepG2 p53 cis-element reporter, Attagene mRNA; actives raise or lower the signal
Outline: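 In HepG2 cells, reporter transcription units under cis-regulatory promoters were transiently introduced. Following 24 h treatment, RNA was processed to labelled, digested cDNA fragments read by capillary electrophoresis; fitting was bidirectional versus DMSO.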

[5] = BSK_3C_TissueFactor: BioMAP Diversity Plus: 3C Assay for Tissue Factor Biomarker Activity (AID 2282997); conditions: BioMAP 3C HUVEC, tissue factor biomarker readout; actives raise or lower the signal
Outline: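 Readout: Tissue Factor ELISA. Cells: human primary umbilical vein endothelium. Time: 24 h after dosing. Analysis: bidirectional fit, DMSO baseline.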

[6] = BSK_3C_uPAR: BioMAP Diversity Plus: 3C Assay for Urokinase-type plasminogen activator receptor (uPAR) Biomarker Activity (AID 2282998); conditions: BioMAP 3C HUVEC, uPAR biomarker ELISA; actives raise or lower the signal
Outline: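 In this endothelial cell-based assay, human umbilical vein primary cells were treated with chemicals and harvested at 24 h. uPAR was quantified using ELISA, with gains or losses fitted relative to DMSO controls.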

[7] = BSK_3C_VCAM1: BioMAP Diversity Plus: 3C Assay for Vascular cell adhesion molecule 1 (VCAM1) Biomarker Activity (AID 2282999); conditions: BioMAP 3C HUVEC, VCAM1 ELISA, cytokine-stimulated; actives raise or lower the signal
Outline: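 HUVEC primary cells, 24 h compound exposure; VCAM-1 by ELISA; gain/loss of signal fitted bidirectionally vs DMSO baseline.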

[8] = BSK_4H_Eotaxin3: BioMAP Diversity Plus: 4H Assay for Eotaxin 3 Biomarker Activity (AID 2283000); conditions: primary human endothelial cells (HUVEC); actives raise or lower the signal
Outline: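 HUVEC, 24 h post-dose, ELISA for Eotaxin-3/CCL26. Gain or loss of signal fitted bidirectionally vs DMSO baseline.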

[9] = biological target: human Peroxisome Proliferator-activated Receptor alpha (PPARa), PPARA (gene 5465) (UniProt Q07869); assay: ATG_PPARa_TRANS: Attagene TRANS-FACTORIAL HepG2 Assay for human Peroxisome Proliferator-activated Receptor alpha (PPARa) (AID 2283001; active means hit-call score of the fitted dose curve at least 0.9, where 1 is the maximum;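 on AC50: potency for gain of reporter signal over DMSO so agonist or activator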)
Outline: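 HepG2, transient MRTU transfection, 24 h treatment. RT-PCR → FAM labelling → capillary electrophoresis. Fit vs DMSO, positive direction.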

[10] = biological target: human Peroxisome Proliferator-activated Receptor delta (PPARd), PPARD (gene 5467) (UniProt Q03181); assay: ATG_PPARd_TRANS: Attagene TRANS-FACTORIAL HepG2 Assay for human Peroxisome Proliferator-activated Receptor delta (PPARd) (AID 2283002; active means hit-call score of the fitted dose curve at least 0.9, where 1 is the maximum)
Outline: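 Fluorescence from capillary electrophoresis of labelled RT-PCR reporter fragments gives the signal; DMSO sets baseline. Cells: HepG2 transiently carrying GAL4-UAS reporter units plus chimeric nuclear receptor-Gal4 proteins, exposed to chemicals for 24 h.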

[11] = read-out: Intercellular Adhesion Molecule 1 (ICAM1), ICAM1 (gene 3383); assay: BSK_3C_ICAM1: BioMAP Diversity Plus: 3C Assay for Intercellular Adhesion Molecule 1 (ICAM1) Biomarker Activity (AID 2283003); conditions: primary human endothelial cells (HUVEC); actives raise or lower the signal
Outline: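 ELISA readout of ICAM1 in human umbilical vein endothelial cells in the 3C system, taken 24 h post-dose. Gain or loss of signal versus DMSO was fitted in both directions, with SRB total-protein staining run in parallel.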

[12] = biological target: human Retinoic Acid Receptor beta (RARb), RARB (gene 5915) (UniProt P10826); assay: ATG_RARb_TRANS: Attagene TRANS-FACTORIAL HepG2 Assay for human Retinoic Acid Receptor beta (AID 2283004; active means hit-call score of the fitted dose curve at least 0.9, where 1 is the maximum)
Outline: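 HepG2 cells transiently transfected with multiplexed GAL4-UAS reporter units expressing chimeric NR–Gal4 fusions; 24 h compound exposure. Reporter mRNA quantified by RT-PCR, 6-FAM labelling, HpaI digestion and capillary electrophoresis; gain-of-signal fitted against DMSO baseline.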

[13] = biological target: Retinoic acid receptor alpha (Homo sapiens) (UniProt P10276); assay: ATG_RARa_TRANS: Attagene TRANS-FACTORIAL HepG2 Assay for human Retinoic Acid Receptor alpha (RARa) (AID 2283005; active means hit-call score of the fitted dose curve at least 0.9, where 1 is the maximum)
Outline: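 HepG2 transiently transfected with multiplex GAL4-UAS reporter units including a human RARa–GAL4 chimera; 24 h compound exposure. Reporter mRNA quantified by RT-PCR, 6-FAM labeling and capillary electrophoresis; gain of signal versus DMSO.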

[14] = BSK_3C_Proliferation: Cell Proliferation Assessment in the BioMAP Diversity Plus: 3C Assay (AID 2283006); conditions: primary human endothelial cells (HUVEC);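 on AC50: potency may reflect either rise or fall in cell number versus DMSO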
Outline: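 Proliferation as total protein: sulforhodamine B (0.1%) stain of TCA-fixed subconfluent human umbilical vein endothelial cells, absorbance 560 nm, 48 h after dosing. Activity fitted in both directions against DMSO baseline.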

[15] = biological target: Peroxisome proliferator-activated receptor gamma (Homo sapiens) (UniProt P37231); assay: ATG_PPARg_TRANS: Attagene TRANS-FACTORIAL HepG2 Assay for human Peroxisome Proliferator-activated Receptor-gamma (PPARg) (AID 2283007; active means hit-call score of the fitted dose curve at least 0.9, where 1 is the maximum)
Outline: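 HepG2 cells transiently transfected with multiplexed GAL4-UAS reporter units and exogenous chimeric NR-Gal4 proteins; reporter mRNA quantified after 24 h compound exposure by RT-PCR, fluorescent labelling, HpaI digestion and capillary electrophoresis; gain-of-signal fitted versus DMSO baseline.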

[16] = biological target: Nuclear receptor subfamily 1 group I member 2 (Homo sapiens) (UniProt O75469); assay: ATG_PXR_TRANS: Attagene TRANS-FACTORIAL HepG2 Assay for human Pregnane X Receptor (PXR) (AID 2283008; active means hit-call score of the fitted dose curve at least 0.9, where 1 is the maximum)
Outline: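 Multiplexed TRANS reporter panel in HepG2; this component tracks PXR-Gal4-driven reporter mRNA after 24 h dosing, measured by RT-PCR with capillary electrophoresis fluorescence, fitted against DMSO.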

[17] = biological target: human Retinoic Acid Receptor gamma (RARg), RARG (gene 5916) (UniProt P13631); assay: ATG_RARg_TRANS: Attagene TRANS-FACTORIAL HepG2 Assay for human Retinoic Acid Receptor gamma (RARg) (AID 2283009; active means hit-call score of the fitted dose curve at least 0.9, where 1 is the maximum)
Outline: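 Transactivation of exogenous RARg-Gal4 fusion measured as reporter transcript induction after 24 h in transfected HepG2 cells. RNA reverse-transcribed, amplified, fluorescently labeled and resolved by capillary electrophoresis; increase relative to DMSO.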

[18] = biological target: human RAR-related Orphan Receptor beta (RORb), RORB (gene 6096) (UniProt Q92753); assay: ATG_RORb_TRANS: Attagene TRANS-FACTORIAL HepG2 Assay for human RAR-related Orphan Receptor beta (RORb) (AID 2283010; active means hit-call score of the fitted dose curve at least 0.9, where 1 is the maximum)
Outline: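 Read-out is reporter mRNA induction, quantified by RT-PCR with fluorescent capillary electrophoresis, 24 h post-dose in transiently transfected HepG2 expressing exogenous NR-Gal4 chimera. Activity fitted upward versus DMSO.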

[19] = biological target: human RAR-related Orphan Receptor gamma (RORg), RORC (gene 6097) (UniProt P51449); assay: ATG_RORg_TRANS: Attagene TRANS-FACTORIAL HepG2 Assay for human RAR-related Orphan Receptor gamma (RORg) (AID 2283011; active means hit-call score of the fitted dose curve at least 0.9, where 1 is the maximum)
Outline: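 Readout: reporter transcript induction (RT-PCR, fluorescent primer extension, capillary electrophoresis) after 24 h compound exposure of transiently transfected HepG2 cells carrying a RORg-Gal4 chimera and GAL4-UAS reporters; DMSO served as baseline, with increasing signal fitted.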

[20] = ATG_NF_kB_CIS: Attagene CIS-FACTORIAL HepG2 Assay for human Nuclear Factor Kappa B (NF-kB) (AID 2282991); conditions: HepG2 Attagene cis-factorial NF-kB reporter mRNA; actives raise or lower the signal
Outline: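 HepG2 cells transiently transfected with multiplexed cis-element reporter units measuring endogenous transcription factor activity; reporter mRNA read 24 h after dosing by RT-PCR, fluorescent labelling, HpaI digestion and capillary electrophoresis. Bidirectional fit against DMSO baseline.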

Measured: AC50

Sequence of human RAR-related Orphan Receptor gamma (RORg), RORC (gene 6097) (P51449 whole entry, looked up, the tested form may be a part): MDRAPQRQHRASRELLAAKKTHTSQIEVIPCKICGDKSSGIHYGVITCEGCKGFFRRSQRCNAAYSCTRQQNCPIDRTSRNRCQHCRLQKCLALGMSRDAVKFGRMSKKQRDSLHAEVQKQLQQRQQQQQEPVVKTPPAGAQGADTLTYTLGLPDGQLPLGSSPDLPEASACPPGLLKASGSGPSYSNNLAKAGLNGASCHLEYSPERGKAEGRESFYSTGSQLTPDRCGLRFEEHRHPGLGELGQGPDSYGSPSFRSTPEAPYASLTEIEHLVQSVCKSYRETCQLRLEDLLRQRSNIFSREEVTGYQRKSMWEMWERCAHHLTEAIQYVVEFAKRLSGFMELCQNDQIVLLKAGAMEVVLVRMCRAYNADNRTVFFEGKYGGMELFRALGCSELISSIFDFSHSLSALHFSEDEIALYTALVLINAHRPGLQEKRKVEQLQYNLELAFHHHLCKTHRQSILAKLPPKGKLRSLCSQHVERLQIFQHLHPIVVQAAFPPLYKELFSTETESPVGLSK
Sequence of human RAR-related Orphan Receptor beta (RORb), RORB (gene 6096) (Q92753 whole entry, looked up, the tested form may be a part): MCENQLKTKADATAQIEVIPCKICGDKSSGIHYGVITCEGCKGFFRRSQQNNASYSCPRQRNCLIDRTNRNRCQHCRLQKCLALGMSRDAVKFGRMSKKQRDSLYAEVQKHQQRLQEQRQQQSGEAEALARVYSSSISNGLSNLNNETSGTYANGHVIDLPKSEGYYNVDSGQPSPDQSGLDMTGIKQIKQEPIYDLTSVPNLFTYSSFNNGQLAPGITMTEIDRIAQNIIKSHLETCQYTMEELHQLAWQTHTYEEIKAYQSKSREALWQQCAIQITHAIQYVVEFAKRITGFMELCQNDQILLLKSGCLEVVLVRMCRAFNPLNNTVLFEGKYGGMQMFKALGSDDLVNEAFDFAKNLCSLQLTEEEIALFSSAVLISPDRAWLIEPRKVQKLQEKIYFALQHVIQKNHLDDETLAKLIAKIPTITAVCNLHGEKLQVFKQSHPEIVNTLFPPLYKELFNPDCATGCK
Sequence of Peroxisome proliferator-activated receptor gamma (Homo sapiens) (P37231 whole entry, looked up, the tested form may be a part): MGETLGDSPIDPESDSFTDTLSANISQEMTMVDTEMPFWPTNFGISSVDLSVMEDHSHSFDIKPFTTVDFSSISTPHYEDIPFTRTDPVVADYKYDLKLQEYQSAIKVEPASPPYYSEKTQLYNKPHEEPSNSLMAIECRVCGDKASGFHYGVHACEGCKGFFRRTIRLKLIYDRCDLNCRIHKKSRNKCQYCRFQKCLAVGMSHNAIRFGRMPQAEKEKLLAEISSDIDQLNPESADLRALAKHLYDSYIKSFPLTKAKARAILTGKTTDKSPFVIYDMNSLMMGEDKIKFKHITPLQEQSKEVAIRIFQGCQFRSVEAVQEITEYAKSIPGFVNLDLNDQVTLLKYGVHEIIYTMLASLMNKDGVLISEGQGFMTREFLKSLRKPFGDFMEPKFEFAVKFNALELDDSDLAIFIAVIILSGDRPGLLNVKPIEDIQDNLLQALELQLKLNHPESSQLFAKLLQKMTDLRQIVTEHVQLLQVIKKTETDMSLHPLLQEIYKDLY
Sequence of human Peroxisome Proliferator-activated Receptor alpha (PPARa), PPARA (gene 5465) (Q07869 whole entry, looked up): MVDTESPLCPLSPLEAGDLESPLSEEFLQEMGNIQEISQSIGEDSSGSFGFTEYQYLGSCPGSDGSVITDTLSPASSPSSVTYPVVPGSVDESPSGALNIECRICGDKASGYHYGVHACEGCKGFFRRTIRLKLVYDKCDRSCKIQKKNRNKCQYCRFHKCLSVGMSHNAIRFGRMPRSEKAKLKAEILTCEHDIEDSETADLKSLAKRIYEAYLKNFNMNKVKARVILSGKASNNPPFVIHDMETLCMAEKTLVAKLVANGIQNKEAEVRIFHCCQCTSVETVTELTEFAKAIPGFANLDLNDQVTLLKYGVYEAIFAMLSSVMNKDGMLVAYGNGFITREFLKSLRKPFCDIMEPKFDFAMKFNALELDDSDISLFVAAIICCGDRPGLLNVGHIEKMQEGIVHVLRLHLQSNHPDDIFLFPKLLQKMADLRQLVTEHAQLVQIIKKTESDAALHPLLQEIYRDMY
Sequence of human Retinoic Acid Receptor beta (RARb), RARB (gene 5915) (P10826 whole entry, looked up, the tested form may be a part): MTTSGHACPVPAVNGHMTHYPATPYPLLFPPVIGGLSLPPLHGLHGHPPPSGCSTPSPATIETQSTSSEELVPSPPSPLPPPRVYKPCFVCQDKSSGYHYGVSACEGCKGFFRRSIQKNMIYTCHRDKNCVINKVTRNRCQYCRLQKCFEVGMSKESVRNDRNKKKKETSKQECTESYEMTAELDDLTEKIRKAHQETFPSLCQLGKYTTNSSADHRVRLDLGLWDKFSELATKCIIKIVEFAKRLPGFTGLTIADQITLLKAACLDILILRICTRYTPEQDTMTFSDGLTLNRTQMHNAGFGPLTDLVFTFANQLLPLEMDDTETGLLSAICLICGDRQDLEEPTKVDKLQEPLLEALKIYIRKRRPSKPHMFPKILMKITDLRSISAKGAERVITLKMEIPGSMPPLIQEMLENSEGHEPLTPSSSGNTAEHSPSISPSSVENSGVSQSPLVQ
Sequence of human Retinoic Acid Receptor gamma (RARg), RARG (gene 5916) (P13631 whole entry, looked up, the tested form may be a part): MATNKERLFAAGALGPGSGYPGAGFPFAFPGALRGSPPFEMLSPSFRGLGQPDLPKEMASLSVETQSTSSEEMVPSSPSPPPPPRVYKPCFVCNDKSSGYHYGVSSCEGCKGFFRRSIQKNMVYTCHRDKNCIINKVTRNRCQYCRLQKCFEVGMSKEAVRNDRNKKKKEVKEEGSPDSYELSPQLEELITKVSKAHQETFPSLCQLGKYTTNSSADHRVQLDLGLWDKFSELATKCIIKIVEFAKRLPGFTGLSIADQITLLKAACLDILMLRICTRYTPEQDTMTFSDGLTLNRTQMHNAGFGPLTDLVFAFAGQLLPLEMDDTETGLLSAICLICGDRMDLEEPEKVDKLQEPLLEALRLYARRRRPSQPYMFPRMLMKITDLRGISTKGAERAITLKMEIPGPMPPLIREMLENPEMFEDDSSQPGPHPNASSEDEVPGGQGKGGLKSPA
Sequence of Retinoic acid receptor alpha (Homo sapiens) (P10276 whole entry, looked up, the tested form may be a part): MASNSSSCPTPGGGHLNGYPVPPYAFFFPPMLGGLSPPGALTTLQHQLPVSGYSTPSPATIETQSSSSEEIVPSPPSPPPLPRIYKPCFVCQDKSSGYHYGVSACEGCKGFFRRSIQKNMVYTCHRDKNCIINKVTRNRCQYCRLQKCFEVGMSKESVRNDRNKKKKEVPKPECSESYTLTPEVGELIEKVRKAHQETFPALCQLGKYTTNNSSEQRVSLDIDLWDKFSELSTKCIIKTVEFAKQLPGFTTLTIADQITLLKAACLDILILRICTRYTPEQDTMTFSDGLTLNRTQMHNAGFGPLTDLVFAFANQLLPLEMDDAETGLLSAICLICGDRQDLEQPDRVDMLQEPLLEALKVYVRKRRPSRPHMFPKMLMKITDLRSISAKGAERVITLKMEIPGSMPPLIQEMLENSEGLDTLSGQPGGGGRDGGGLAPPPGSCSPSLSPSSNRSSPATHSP
Sequence of Cellular tumor antigen p53 (Homo sapiens) (P04637 whole entry, looked up, the tested form may be a part): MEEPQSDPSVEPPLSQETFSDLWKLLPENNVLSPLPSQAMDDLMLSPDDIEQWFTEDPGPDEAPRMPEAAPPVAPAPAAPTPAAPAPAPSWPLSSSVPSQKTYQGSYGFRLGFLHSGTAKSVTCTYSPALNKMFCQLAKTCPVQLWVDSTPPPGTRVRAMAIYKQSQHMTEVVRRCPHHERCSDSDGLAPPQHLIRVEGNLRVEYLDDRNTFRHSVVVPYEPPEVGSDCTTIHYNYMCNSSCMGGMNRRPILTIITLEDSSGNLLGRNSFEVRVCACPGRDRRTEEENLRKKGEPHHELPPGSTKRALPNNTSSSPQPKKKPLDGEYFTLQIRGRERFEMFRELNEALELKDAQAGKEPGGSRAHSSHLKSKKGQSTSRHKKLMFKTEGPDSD
Sequence of Nuclear receptor subfamily 1 group I member 2 (Homo sapiens) (O75469 whole entry, looked up, the tested form may be a part): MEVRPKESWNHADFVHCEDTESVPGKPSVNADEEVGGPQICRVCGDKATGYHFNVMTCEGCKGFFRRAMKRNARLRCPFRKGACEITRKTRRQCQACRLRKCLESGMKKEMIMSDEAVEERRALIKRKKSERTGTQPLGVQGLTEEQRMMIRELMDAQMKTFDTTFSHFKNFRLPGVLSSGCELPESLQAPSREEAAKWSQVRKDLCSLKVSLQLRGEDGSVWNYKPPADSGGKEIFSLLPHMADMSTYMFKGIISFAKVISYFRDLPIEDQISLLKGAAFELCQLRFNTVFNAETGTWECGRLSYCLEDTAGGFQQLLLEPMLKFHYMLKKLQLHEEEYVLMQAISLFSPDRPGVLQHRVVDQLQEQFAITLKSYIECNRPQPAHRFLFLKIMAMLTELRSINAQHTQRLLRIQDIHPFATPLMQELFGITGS
Sequence of Myc proto-oncogene protein (Homo sapiens) (P01106 whole entry, looked up, the tested form may be a part): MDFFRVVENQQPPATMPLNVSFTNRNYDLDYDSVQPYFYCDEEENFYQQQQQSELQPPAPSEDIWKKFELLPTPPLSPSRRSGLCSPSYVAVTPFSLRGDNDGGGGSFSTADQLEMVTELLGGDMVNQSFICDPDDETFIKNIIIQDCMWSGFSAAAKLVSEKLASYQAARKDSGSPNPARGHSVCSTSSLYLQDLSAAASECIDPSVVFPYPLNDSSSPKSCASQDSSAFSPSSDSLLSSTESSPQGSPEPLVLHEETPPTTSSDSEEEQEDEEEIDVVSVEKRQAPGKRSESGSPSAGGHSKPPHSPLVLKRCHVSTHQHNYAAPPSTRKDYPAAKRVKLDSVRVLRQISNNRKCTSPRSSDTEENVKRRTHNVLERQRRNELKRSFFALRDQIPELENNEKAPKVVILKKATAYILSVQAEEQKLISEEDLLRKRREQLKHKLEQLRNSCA

IC(I)I
inactive: [1] | [2] | [3] | [4] | [5] | [6] | [7] | [8] | [9] | [10] | [11] | [12] | [13] | [14] | [15] | [16] | [17] | [18] | [19]

Cc1ccc2c(c1)C(=O)OC2=O
inactive: [1] | [2] | [3] | [4] | [10] | [13] | [15] | [16] | [18]

CC(C)NCC(O)COc1ccc(CC(N)=O)cc1 (stereo not drawn)
inactive: [1] | [3] | [4] | [9] | [13] | [15] | [16] | [18]
active: [2] 61.5 µM

CCCCOC(=O)CCCCCCCC(=O)OCCCC
inactive: [1] | [2] | [3] | [4] | [5] | [6] | [7] | [8] | [9] | [11] | [14] | [16]

CCCCCC(=O)CC
inactive: [1] | [2] | [3] | [4] | [9] | [10] | [15]

CCN(CCN)c1cccc(C)c1
inactive: [1] | [2] | [4] | [9] | [12] | [15] | [16] | [17] | [19]

CC/C=C\CC/C=C/CO
active: [2] 48.2 µM | [15] 52.9 µM
inactive: [1] | [3] | [9] | [10] | [16]

Nc1ccc2cc(S(=O)(=O)O)cc(O)c2c1N=Nc1ccccc1C(F)(F)F
inactive: [1] | [2] | [3] | [9] | [10] | [12] | [13] | [15] | [16]

O=Cc1ccccc1S(=O)(=O)O
inactive: [1] | [2] | [3] | [10] | [15]

CCCCCCCCCCCCCCCC(=O)OC/C=C(C)/C=C/C=C(C)/C=C/C1=C(C)CCCC1(C)C
active: [2] 23.9 µM | [7] 20 µM | [14] 4.06 µM | [15] 37.9 µM | [16] 2.82 µM
inactive: [1] | [3] | [5] | [6] | [8] | [9] | [10] | [11] | [18]

Oc1c(Cl)cc(Cl)c(Cl)c1Cc1c(O)c(Cl)cc(Cl)c1Cl
active: [2] 3.04 µM | [3] 1.3 µM | [4] 11.1 µM | [5] 18.5 µM | [6] 1.23 µM | [7] 20 µM | [8] 10.8 µM | [9] 11.1 µM | [11] 27.1 µM | [14] 2.22 µM | [16] 5.79 µM
inactive: [20] | [12] | [13] | [17] | [18] | [19]

CCCCCCCC/C=C\CCCCCCCC(=O)OCC
inactive: [1] | [2] | [10] | [12] | [16]
active: [9] 45.1 µM | [15] 50.5 µM

O=C(O)CCCCCCCCCCCC(=O)O
inactive: [1] | [2] | [3] | [9] | [15] | [16] | [18] | [19]

C=CCCCCCCCCCC
inactive: [1] | [2] | [3] | [10] | [15] | [19]
